SARS PLP yeast: qHTS of Yeast-based Assay for SARS-CoV PLP. Potency, µM (series often up to 32.9 µM), actives largely listed as activators. AID 485353, 2010. S. cerevisiae expressing SARS-CoV PLpro, growth rescue. 0.19% of 330,000 active; calls by dose curve; note: nearly all actives have a fitted effect of over 55% in size
NS1 function inh: qHTS Assay for Inhibitors of Influenza NS1 Protein Function | 0.4% of 270,000 active | Potency, µM (top dose mostly 46.1 µM); calls by dose curve; note: actives are rising curves; nearly all actives have a fitted effect of over 50% in size
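Compounds were scored for reversing the slow growth caused by influenza A NS1 in S. cerevisiae, measured by optical density at 600 nm. Assay medium contained 2% galactose at pH 6.0; NS1-free yeast of the same strain were the positive control.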
Pf growth 48h: Primary qHTS for delayed death inhibitors of the malarial parasite plastid, 48 hour incubation; Potency, µM (doses to about 28.7 µM), hits mostly inhibitors; P. falciparum luciferase growth in erythrocytes, 48 h; 5.9% of 310,000 active
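Luciferase-expressing parasites in RBCs, 2% Hct / 0.1% parasitemia final; RPMI 1640 + 0.5% Albumax; 37 C, 5% CO2, one generation; luminescence read-out, lower signal = inhibition.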
Pf growth 96h: Primary qHTS for delayed death inhibitors of the malarial parasite plastid, 96 hour incubation | P. falciparum luciferase reporter growth, 96 h | 6.9% of 320,000 active | Potency, µM (doses to about 28.7 µM), actives largely listed as inhibitors
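Readout is luminescence from an integrated firefly luciferase in P. falciparum. Red cells, 2% hematocrit and 0.05% parasitemia final, were cultured with compound through two parasite generations (96 hours) at 37 C, 5% CO2.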
Hits are given with their value; i = inactive; ? = inconclusive; nt = no result given; ! = not active in a repeat; [ ] = remark or other dose. Compounds with a hit are over-represented: about 10% of the library has one in this group of screens. Unless noted, calls come from the whole dose curve; as a rule, active = well fitted inhibition curve with a large enough effect; inconclusive = small, poorly fitted or top-dose-only effect, or another doubt; inactive = no such curve, though single readings can be large or run the other way.

SMILES	SARS PLP yeast	NS1 function inh	Pf growth 48h	Pf growth 96h
CN1C(=O)[C@@H](NC(=O)c2cc3ccccc3[nH]2)N=C(c2ccccc2)c2ccccc21	nt	nt	15µM	15µM
CC(=O)N1CC=CC1(CC(C)C)C(=O)NCCc1c[nH]c2ccccc12 (stereo unspecified)	i	i	i	i
CN1CCN(C(=O)c2ccc(CNS(=O)(=O)c3cccc(Cl)c3)cc2)CC1	i	i	i	?
Nc1nonc1-c1noc(CCCOc2ccc(Cl)cc2Cl)n1	i	i	i	5.2µM
CCOc1ccccc1NC(=O)C(NCC1(N2CCCCC2)CCCCC1)c1ccccc1 (stereo unspecified)	i	i	?	3.7µM
Cc1ccc(C)c(C(=O)COC(=O)CN2C(=O)C3C4CCC(C4)C3C2=O)c1 (stereo unspecified)	i	i	i	?
c1ccc2nc(CC[C@@H]3CCCCN3)ccc2c1	nt	i	nt	nt
O=C(c1cc([N+](=O)[O-])ccc1N1CCOCC1)N1CCN(c2ccc([N+](=O)[O-])cc2)CC1	i	nt	?	9.3µM
COc1ccc(-n2ncc3c2CC(C)(C)CC3NC(=O)CCN2CCCCC2=O)cc1 (stereo unspecified)	i	i	i	i
CC(=O)Nc1ccc(S(=O)(=O)N2CCN=C2SCc2ccc([N+](=O)[O-])cc2)cc1	i	i	?	?
NC1=CC(=O)c2cccc3cccc1c23	i	i	2.9µM	i
CCc1ccc(NC(=O)Cc2ccc(OC)cc2)cc1	i	i	i	i
CC(C)COc1ccc(-c2nnc(-c3ccco3)o2)cc1	i	i	i	?
OC(CNC1CCCC1)COc1ccccc1Br (stereo unspecified)	nt	i	i	i
C=CCSc1nc2nc(C)cc(C)n2n1	i	i	i	0.33µM
Cc1[nH]ccc(=O)c1OCc1c(F)cccc1Cl	i	nt	i	i
COc1ccc(NC(=O)c2cc(-c3ccc(O)cc3)on2)cc1OC	nt	i	nt	nt
Cc1[nH]nc2c1C(c1ccc(O)cc1)C1=C(CC(C)(C)CC1=O)N2 (stereo unspecified)	i	i	i	?
CC(C)(C)OC(=O)N[C@@H](Cc1ccccc1)C(=O)N[C@@H](CO)[C@H](O)[C@@H]1C[C@@H]1C(=O)NC1CCCCC1	i	nt	nt	nt
O=C(CCN1CCc2ccccc2C1)c1ccc2c(c1)OCCO2	i	i	i	?
Cc1ccc(/C=C2/SC(=S)N(CCC(=O)N3CCN(C)CC3)C2=O)cc1	i	i	?	12µM
Cc1cccc(N2CCc3c2nc2ccccc2c3N)c1	i	i	?	10.4µM
O=C(c1cc(-c2ccccc2)n[nH]1)N1CCN(S(=O)(=O)c2ccccc2)CC1	i	i	3.7µM	?
Cc1ccc(OCC(O)CNC2CCCC2)c(C)c1 (stereo unspecified)	i	i	?	13µM
CN(C)CCCc1cccnc1	nt	i	nt	nt
SMILES	SARS PLP yeast	NS1 function inh	Pf growth 48h	Pf growth 96h
CCc1ccc(OC)c(S(=O)(=O)N2CCN(C(=O)c3ccco3)CC2)c1	i	i	i	?
O=C(CNC(=O)c1ccc2c(c1)S(=O)(=O)N=C1CCCCCN12)Nc1ccc(F)c(F)c1	i	nt	10.4µM	?
Cc1cc(SCC(=O)NC(=O)c2cccn2C)nc2ccccc12	i	i	i	i
COc1ccc(OC)c(-n2c(=O)c3ccccc3c3ccccc3c2=O)c1	i	i	i	i
CCOC(=O)N1CCN(C(=O)C(=O)c2cn(CC(=O)N3CCCCCC3)c3ccccc23)CC1	i	i	12µM	12µM
O=C(NC1CC1)C1CCN(C2CCN(C(=O)Cc3ccc4c(c3)OCO4)CC2)CC1	i	i	i	12µM
COc1ccc(CNC(=O)CN2C(=O)c3ccc([N+](=O)[O-])cc3C2=O)cc1	i	i	i	i
CCOc1ccc(-c2[nH]ncc2-c2csc(C)n2)c(O)c1	i	i	i	i
O=C(O)CC(c1ccccc1)N1C(=O)c2cccc([N+](=O)[O-])c2C1=O (stereo unspecified)	?	i	i	i
Cc1[nH]c2ccccc2c1C(=O)C(C)OC(=O)c1ccc(NC(=O)CC#N)cc1 (stereo unspecified)	i	nt	3.7µM	3.3µM
COc1ccc(-c2noc(CN(C)C(=O)CCN3C(=O)[C@H]4CC=CC[C@H]4C3=O)n2)cc1	i	i	?	?
Cn1cc(CN2CCC(n3nccc3NC(=O)CCOc3ccccc3)CC2)cn1	i	i	i	i
COc1cccc(C(c2ccccc2)N2C3CCC2CN(S(=O)(=O)c2ccc(F)cc2)CC3)c1 (stereo unspecified)	i	nt	2.1µM	i
CCn1c(CC(=O)Nc2ccc(F)cc2)nnc1SCC(=O)Nc1nnc(C)s1	i	i	i	i
O=C(NCCNc1ccc([N+](=O)[O-])cc1)c1cccc(Br)c1	i	i	i	i
C#CCOCCOCCOCCNc1nc(N2CCN(C(=O)CCCCCCCCCCNC(=O)[C@H](CO)n3cc(CCCSC)nn3)CC2)nc(N2CCN(C(=O)CCCCCCCCCCNC(=O)[C@@H]([C@H](C)O)n3cc(C)nn3)CC2)n1	i	nt	0.29µM	0.093µM
Cc1[nH]c2c(C)cccc2c1CCNC(=O)c1ccc2c(c1[N+](=O)[O-])C(=O)c1ccccc1C2=O	i	i	12µM	?
C/C(=N\NC(=O)c1ccc(C(=O)N/N=C(\C)c2ccco2)o1)c1ccco1	i	i	?	2.6µM
COc1ccc2cc(C(=O)N3CCN(Cc4ccc5c(c4)OCO5)CC3)[nH]c2c1	i	i	i	13.1µM
O=C(c1cc(C2CC2)nn1-c1ccccc1)N1CCN(S(=O)(=O)c2ccccc2)CC1	i	nt	15µM	?
COc1cccc(N2CCN(C(=O)c3ccc(CS(=O)c4ccc(C)cc4)o3)CC2)c1 (stereo unspecified)	i	i	i	?
O=C1C(Cl)=C(N2CCOCC2)C(=O)N1c1ccc(Br)cc1	i	i	?	11.7µM
CC(C)(C)CN1CCN(Cc2cccnc2)CC1CCO (stereo unspecified)	i	i	i	10µM
N#CCCN(NC1=NS(=O)(=O)c2ccccc21)C(=O)c1ccccc1Br	i	i	i	3.3µM
CC1CN(C(=O)c2cc3cc(Br)ccc3[nH]2)CC(C)O1 (stereo unspecified)	i	i	12µM	?
SMILES	SARS PLP yeast	NS1 function inh	Pf growth 48h	Pf growth 96h
COC(=O)C1CN(C(=O)C(C)Oc2ccc(C)c(C)c2)c2ccccc2O1 (stereo unspecified)	i	i	i	i
CCCN1CC(=O)N2C(c3cccc(OC)c3OC)c3[nH]c4ccccc4c3C[C@H]2C1=O (stereo partly specified)	i	i	9.3µM	4.1µM
CNC(=O)NC(=O)C(c1ccccc1)N(C)CC1COc2ccccc2O1 (stereo unspecified)	i	i	i	?
Cc1ccc(-c2nc(NC(=O)c3ccc(S(=O)(=O)N(CCC#N)CCC#N)cc3)sc2-c2ccccc2)cc1	i	i	i	12µM
COCCN(C(=O)CSc1nnc(-c2ccco2)n1C)c1c(N)n(CC(C)C)c(=O)[nH]c1=O	i	nt	i	i
COc1ccc(C2CC(c3cccs3)=NN2C(=O)CSc2nncn2C)cc1OC (stereo unspecified)	i	i	i	i
CCCCCOc1ccc(C(=O)NCC2(c3ccccc3)CCOCC2)cc1	i	i	13µM	?
